Out of some 5,500 compounds screened, about 2,000 (36%) were called active. Not shown: some 18% with an inconclusive outcome. Rule as the data show it: active = normalized growth mostly below about 0.91 (no sharp cut-off); inconclusive = no clear call, values can overlap the other calls; inactive = mostly above about 0.92. Some of the results follow.
Experiment: chemical genetic growth profiling, strain panel (AID 1159580);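 also: tested at 20 µM; growth read once vehicle control cultures reached saturation at 30 °C; 1 = growth at the plate median or of vehicle wells; lower values mean less growth of the strain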
Details: growth OD

Measured: normalized growth

COc1cc(-c2cc(=O)c3c(O)c(OC)c(OC)c(OC)c3o2)cc(OC)c1OC
inactive: S. cerevisiae deletion strains, locus YAL021C, strain ccr4, stronger effect = lower value 1.01 | S. cerevisiae deletion strains, locus YAL026C, strain drs2, stronger effect = lower value 1.01 | S. cerevisiae deletion strains, locus YAL030W, strain snc1, stronger effect = lower value 1.01 | S. cerevisiae deletion strains, locus YBL061C, strain skt5, stronger effect = lower value 1.01 | S. cerevisiae deletion strains, locus YBR009C, strain hhf1, stronger effect = lower value 1.01 | S. cerevisiae deletion strains, locus YBR023C, strain chs3, stronger effect = lower value 1.01 | S. cerevisiae deletion strains, locus YBR171W, strain sec66, stronger effect = lower value 1.01 | S. cerevisiae deletion strains, locus YBR231C, strain swc5, stronger effect = lower value 1.01 | S. cerevisiae deletion strains, locus YBR279W, strain paf1, stronger effect = lower value 0.998 | S. cerevisiae deletion strains, locus YCL011C, strain gbp2, stronger effect = lower value 1.01 | S. cerevisiae deletion strains, locus YCL016C, strain dcc1, stronger effect = lower value 1.01 | S. cerevisiae deletion strains, locus YCL061C, strain MRC1, stronger effect = lower value 1.03 | S. cerevisiae deletion strains, locus YCL069W, strain vba3, stronger effect = lower value 1.01 | S. cerevisiae deletion strains, locus YCR088W, strain abp1, stronger effect = lower value 1.01 | S. cerevisiae deletion strains, locus YDL005C, strain med2, stronger effect = lower value 1.02 | S. cerevisiae deletion strains, locus YDL040C, strain nat1, stronger effect = lower value 1.01 | S. cerevisiae deletion strains, locus YDR001C, strain nth1, stronger effect = lower value 1.01 | S. cerevisiae deletion strains, locus YDR069C, strain doa4, stronger effect = lower value 1.02 | S. cerevisiae deletion strains, locus YDR137W, strain rgp1, stronger effect = lower value 0.997 | S. cerevisiae deletion strains, locus YDR159W, strain sac3, stronger effect = lower value 1.03 | S. cerevisiae deletion strains, locus YDR195W, strain ref2 1.02 | S. cerevisiae deletion strains, locus YDR297W, strain sur2, stronger effect = lower value 1.01 | S. cerevisiae deletion strains, locus YDR334W, strain swr1, stronger effect = lower value 1.01 | S. cerevisiae deletion strains, locus YDR335W, strain msn5, stronger effect = lower value 1.03 | S. cerevisiae deletion strains, locus YDR392W, strain spt3, stronger effect = lower value 0.97 | S. cerevisiae deletion strains, locus YEL003W, strain gim4, stronger effect = lower value 1.01 | S. cerevisiae deletion strains, locus YEL037C, strain rad23, stronger effect = lower value 1.01 | S. cerevisiae deletion strains, locus YEL061C, strain CIN8 (second series), stronger effect = lower value 1.01 | S. cerevisiae deletion strains, locus YER015W, strain faa2, stronger effect = lower value 1.01 | S. cerevisiae deletion strains, locus YER016W, strain bim1, stronger effect = lower value 1.02 | S. cerevisiae deletion strains, locus YER111C, strain swi4, stronger effect = lower value 1 | S. cerevisiae deletion strains, locus YER155C, strain BEM2 (second series), stronger effect = lower value 1 | S. cerevisiae deletion strains, locus YFR010W, strain ubp6, stronger effect = lower value 1.01 | S. cerevisiae deletion strains, locus YGL167C, strain pmr1, stronger effect = lower value 1.02 | S. cerevisiae deletion strains, locus YGL173C, strain kem1, stronger effect = lower value 1.01 | S. cerevisiae deletion strains, locus YGL227W, strain vid30, stronger effect = lower value 1.01 | S. cerevisiae deletion strains, locus YGL240W, strain doc1, stronger effect = lower value 1.04 | S. cerevisiae deletion strains, locus YGL253W, strain hxk2, stronger effect = lower value 1 | S. cerevisiae deletion strains, locus YHR013C, strain ard1, stronger effect = lower value 1 | S. cerevisiae deletion strains, locus YHR027C, strain rpn1, stronger effect = lower value 1.01 | S. cerevisiae deletion strains, locus YHR142W, strain chs7, stronger effect = lower value 0.99 | S. cerevisiae deletion strains, locus YJL092W, strain hpr5, stronger effect = lower value 1.02 | S. cerevisiae deletion strains, locus YJL095W, strain BCK1 (second series), stronger effect = lower value 1.01 | S. cerevisiae deletion strains, locus YJL115W, strain asf1, stronger effect = lower value 1.01 | S. cerevisiae deletion strains, locus YJL129C, strain trk1, stronger effect = lower value 1 | S. cerevisiae deletion strains, locus YJL154C, strain vps35, stronger effect = lower value 1.01 | S. cerevisiae deletion strains, locus YJL164C, strain tpk1, stronger effect = lower value 0.999 | S. cerevisiae deletion strains, locus YJL166W, strain qcr8, stronger effect = lower value 1.01 | S. cerevisiae deletion strains, locus YJL187C, strain SWE1, stronger effect = lower value 1.01 | S. cerevisiae deletion strains, locus YKL160W, strain elf1, stronger effect = lower value 1.01 | S. cerevisiae deletion strains, locus YKR026C, strain gcn3, stronger effect = lower value 1.01 | S. cerevisiae deletion strains, locus YKR091W, strain srl3, stronger effect = lower value 1.01 | S. cerevisiae deletion strains, locus YLL001W, strain dnm1, stronger effect = lower value 1.02 | S. cerevisiae deletion strains, locus YLL026W, stronger effect = lower value 1.01 | S. cerevisiae deletion strains, locus YLL041C, strain sdh2, stronger effect = lower value 1.01 | S. cerevisiae deletion strains, locus YLR027C, strain aat2, stronger effect = lower value 1.01 | S. cerevisiae deletion strains, locus YLR221C, strain rsa3, stronger effect = lower value 1 | S. cerevisiae deletion strains, locus YLR258W, strain gsy2, stronger effect = lower value 1.01 | S. cerevisiae deletion strains, locus YLR262C, strain YPT6 (second series), stronger effect = lower value 1.01 | S. cerevisiae deletion strains, locus YLR320W, strain mms22, stronger effect = lower value 1.02 | S. cerevisiae deletion strains, locus YLR342W, strain FKS1, stronger effect = lower value 1.02 | S. cerevisiae deletion strains, locus YLR357W, strain rsc2, stronger effect = lower value 0.994 | S. cerevisiae deletion strains, locus YLR370C, strain arc18, stronger effect = lower value 1.02 | S. cerevisiae deletion strains, locus YLR384C, strain iki3, stronger effect = lower value 1.01 | S. cerevisiae deletion strains, locus YML120C, strain ndi1, stronger effect = lower value 1 | S. cerevisiae deletion strains, locus YMR058W, strain fet3, stronger effect = lower value 1 | S. cerevisiae deletion strains, locus YMR125W, strain sto1, stronger effect = lower value 0.999 | S. cerevisiae deletion strains, locus YMR129W, stronger effect = lower value 1.01 | S. cerevisiae deletion strains, locus YMR205C, strain PFK2, stronger effect = lower value 1.02 | S. cerevisiae deletion strains, locus YMR231W, strain pep5, stronger effect = lower value 1.01 | S. cerevisiae deletion strains, locus YNL071W, strain lat1, stronger effect = lower value 1 | S. cerevisiae deletion strains, locus YNL209W, strain ssb2, stronger effect = lower value 1 | S. cerevisiae deletion strains, locus YNL248C, strain rpa49, stronger effect = lower value 1 | S. cerevisiae deletion strains, locus YNL322C, strain KRE1 (second series), stronger effect = lower value 1.02 | S. cerevisiae deletion strains, locus YNR049C, strain mso1, stronger effect = lower value 1.01 | S. cerevisiae deletion strains, locus YOR001W, strain rrp6, stronger effect = lower value 0.999 | S. cerevisiae deletion strains, locus YOR070C, strain gyp1, stronger effect = lower value 1 | S. cerevisiae deletion strains, locus YOR080W, strain dia2, stronger effect = lower value 1.01 | S. cerevisiae deletion strains, locus YOR083W, strain WHI5, stronger effect = lower value 0.995 | S. cerevisiae deletion strains, locus YOR106W, strain vam3, stronger effect = lower value 1 | S. cerevisiae deletion strains, locus YOR265W, strain rbl2, stronger effect = lower value 1.01 | S. cerevisiae deletion strains, locus YOR270C, strain vph1, stronger effect = lower value 0.99 | S. cerevisiae deletion strains, locus YOR290C, strain snf2, stronger effect = lower value 0.933 | S. cerevisiae deletion strains, locus YPL051W, strain arl3, stronger effect = lower value 1 | S. cerevisiae deletion strains, locus YPL078C, strain atp4, stronger effect = lower value 0.999 | S. cerevisiae deletion strains, locus YPL106C, strain sse1, stronger effect = lower value 1.03 | S. cerevisiae deletion strains, locus YPL240C, strain hsp82, stronger effect = lower value 1.01

COc1cc(O)c2c(=O)cc(-c3ccc(O)cc3)oc2c1
active: S. cerevisiae deletion strains, locus YIR030C, strain dcg1, stronger effect = lower value 1.08 [resistant]
inactive: S. cerevisiae deletion strains, locus YBR021W, strain FUR4, stronger effect = lower value 1.02 | S. cerevisiae deletion strains, locus YBR229C, strain ROT2, stronger effect = lower value 1 | S. cerevisiae deletion strains, locus YCL029C, strain bik1, stronger effect = lower value 1 | S. cerevisiae deletion strains, locus YDL035C, strain GPR1, stronger effect = lower value 1 | S. cerevisiae deletion strains, locus YDL074C, strain BRE1, stronger effect = lower value 1.01 | S. cerevisiae deletion strains, locus YDL101C, strain DUN1, stronger effect = lower value 1.02 | S. cerevisiae deletion strains, locus YDL185W, strain tfp1, stronger effect = lower value 1.02 | S. cerevisiae deletion strains, locus YDL192W, strain arf1, stronger effect = lower value 1.05 | S. cerevisiae deletion strains, locus YDR101C, strain arx1, stronger effect = lower value 1.03 | S. cerevisiae deletion strains, locus YDR162C, strain NBP2, stronger effect = lower value 1.06 | S. cerevisiae deletion strains, locus YDR318W, strain mcm21, stronger effect = lower value 1.02 | S. cerevisiae deletion strains, locus YDR388W, stronger effect = lower value 0.994 | S. cerevisiae deletion strains, locus YDR502C, strain sam2, stronger effect = lower value 1 | S. cerevisiae deletion strains, locus YEL061C, strain CIN8, stronger effect = lower value 1 | S. cerevisiae deletion strains, locus YER110C, stronger effect = lower value 1.02 | S. cerevisiae deletion strains, locus YER155C, strain BEM2, stronger effect = lower value 1.04 | S. cerevisiae deletion strains, locus YER167W, strain BCK2, stronger effect = lower value 1.02 | S. cerevisiae deletion strains, locus YGL078C, strain dbp3, stronger effect = lower value 1.03 | S. cerevisiae deletion strains, locus YGL086W, strain mad1, stronger effect = lower value 1 | S. cerevisiae deletion strains, locus YGL248W, strain PDE1, stronger effect = lower value 1.02 | S. cerevisiae deletion strains, locus YGR135W, strain pre9, stronger effect = lower value 1.04 | S. cerevisiae deletion strains, locus YGR252W, strain gcn5, stronger effect = lower value 0.949 | S. cerevisiae deletion strains, locus YHR030C, strain SLT2, stronger effect = lower value 1.01 | S. cerevisiae deletion strains, locus YHR079C, strain IRE1 (second series), stronger effect = lower value 1.01 | S. cerevisiae deletion strains, locus YHR094C, strain hxt1, stronger effect = lower value 0.996 | S. cerevisiae deletion strains, locus YHR129C, strain ARP1, stronger effect = lower value 1.01 | S. cerevisiae deletion strains, locus YHR200W, strain rpn10, stronger effect = lower value 1.07 | S. cerevisiae deletion strains, locus YIL066C, strain RNR3, stronger effect = lower value 1.02 | S. cerevisiae deletion strains, locus YIL073C, strain SPO22, stronger effect = lower value 1.02 | S. cerevisiae deletion strains, locus YIL125W, strain kgd1, stronger effect = lower value 1.02 | S. cerevisiae deletion strains, locus YJL095W, strain BCK1, stronger effect = lower value 1.05 | S. cerevisiae deletion strains, locus YJL134W, strain LCB3, stronger effect = lower value 0.997 | S. cerevisiae deletion strains, locus YJL168C, strain set2, stronger effect = lower value 1 | S. cerevisiae deletion strains, locus YJL187C, strain SWE1 (second series), stronger effect = lower value 1.02 | S. cerevisiae deletion strains, locus YJR043C, strain POL32, stronger effect = lower value 1 | S. cerevisiae deletion strains, locus YJR075W, strain HOC1, stronger effect = lower value 1 | S. cerevisiae deletion strains, locus YKL009W, strain mrt4, stronger effect = lower value 0.981 | S. cerevisiae deletion strains, locus YKL068W, stronger effect = lower value 1 | S. cerevisiae deletion strains, locus YKL085W, strain MDH1 (second series), stronger effect = lower value 0.994 | S. cerevisiae deletion strains, locus YKL085W, strain MDH1, stronger effect = lower value 0.994 | S. cerevisiae deletion strains, locus YKR001C, strain vps1, stronger effect = lower value 1.01 | S. cerevisiae deletion strains, locus YLR039C, strain RIC1, stronger effect = lower value 1.07 | S. cerevisiae deletion strains, locus YLR058C, strain SHM2, stronger effect = lower value 1.01 | S. cerevisiae deletion strains, locus YLR102C, strain apc9, stronger effect = lower value 1.04 | S. cerevisiae deletion strains, locus YLR262C, strain YPT6, stronger effect = lower value 1.07 | S. cerevisiae deletion strains, locus YLR268W, strain sec22, stronger effect = lower value 1.01 | S. cerevisiae deletion strains, locus YLR330W, strain CHS5, stronger effect = lower value 0.997 | S. cerevisiae deletion strains, locus YLR342W, strain FKS1 (second series), stronger effect = lower value 1.01 | S. cerevisiae deletion strains, locus YLR371W, strain rom2, stronger effect = lower value 1.03 | S. cerevisiae deletion strains, locus YLR418C, strain cdc73, stronger effect = lower value 0.998 | S. cerevisiae deletion strains, locus YML016C, strain PPZ1, stronger effect = lower value 0.994 | S. cerevisiae deletion strains, locus YML032C, strain rad52, stronger effect = lower value 0.996 | S. cerevisiae deletion strains, locus YML124C, strain tub3, stronger effect = lower value 1.02 | S. cerevisiae deletion strains, locus YMR078C, strain ctf18, stronger effect = lower value 1.02 | S. cerevisiae deletion strains, locus YMR223W, strain ubp8, stronger effect = lower value 1.04 | S. cerevisiae deletion strains, locus YMR307W, strain GAS1, stronger effect = lower value 0.907 | S. cerevisiae deletion strains, locus YNL067W, strain RPL9B, stronger effect = lower value 1.03 | S. cerevisiae deletion strains, locus YNL233W, strain BNI4, stronger effect = lower value 1.02 | S. cerevisiae deletion strains, locus YNL250W, strain rad50, stronger effect = lower value 1.02 | S. cerevisiae deletion strains, locus YNL271C, strain bni1, stronger effect = lower value 1.04 | S. cerevisiae deletion strains, locus YNL298W, strain CLA4, stronger effect = lower value 0.963 | S. cerevisiae deletion strains, locus YNL307C, strain MCK1, stronger effect = lower value 0.994 | S. cerevisiae deletion strains, locus YNR052C, strain pop2, stronger effect = lower value 1.01 | S. cerevisiae deletion strains, locus YOL006C, strain TOP1, stronger effect = lower value 1.04 | S. cerevisiae deletion strains, locus YOL012C, strain htz1 0.814 | S. cerevisiae deletion strains, locus YOL147C, strain pex11, stronger effect = lower value 1.02 | S. cerevisiae deletion strains, locus YOR061W, strain CKA2, stronger effect = lower value 1 | S. cerevisiae deletion strains, locus YOR069W, strain VPS5, stronger effect = lower value 0.999 | S. cerevisiae deletion strains, locus YOR136W, strain idh2, stronger effect = lower value 0.993 | S. cerevisiae deletion strains, locus YOR144C, strain elg1, stronger effect = lower value 1.04 | S. cerevisiae deletion strains, locus YOR184W, strain ser1, stronger effect = lower value 1.07 | S. cerevisiae deletion strains, locus YOR316C, strain cot1, stronger effect = lower value 1.02 | S. cerevisiae deletion strains, locus YPL055C, strain LGE1, stronger effect = lower value 1.02 | S. cerevisiae deletion strains, locus YPR119W, strain clb2, stronger effect = lower value 1.01 | S. cerevisiae deletion strains, locus YPR141C, strain kar3, stronger effect = lower value 1.08 | S. cerevisiae deletion strains, locus YPR163C, strain tif3, stronger effect = lower value 0.996 | S. cerevisiae deletion strains, locus YPR167C, strain met16, stronger effect = lower value 1.02 | S. cerevisiae deletion strains, strain wtn01, stronger effect = lower value 1.02 | S. cerevisiae strains, strain wild type, stronger effect = lower value 1.01
